Data reported in PubChem BioAssay.
Several values for one entry are separate records, joined by “and”; a condition that tells them apart may be missing. Equal entries are not always repeated. Inconclusive results are not listed. Activity calls are given as the source filed them.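 How the source made its calls, unless noted: active means normalized viability below 100% at a tested concentration; inactive means the rest.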

Experiments:
[1] = viability loss in pontine glioma line – cell-based, SU-DIPG-XIII, MIPE4.0, CellTiter-Glo, qHTS, dose response (AID 1347061; cut-off not given, nearly all actives have AC50 up to about 37 µM;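 further: cells exposed to compound for 48 hours before readout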); conditions: CellTiter-Glo ATP luminescence
[2] = viability loss in pontine glioma line – cell-based, JHH-DIPG-1, MIPE4.0, CellTiter-Glo, qHTS, dose response (AID 1347062; cut-off not given, nearly all actives have AC50 up to about 27 µM;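 on AC50: cells exposed to compound for two days before readout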); conditions: JHH-DIPG-1 viability, CellTiter-Glo ATP luminescence
[3] = viability loss in pontine glioma line – cell-based, SU-DIPG-XXV, MIPE5.0, CellTiter-Glo, qHTS, dose response (AID 1347065; cut-off not given, nearly all actives have AC50 up to about 26 µM;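 further: cells exposed to compound for 48 hours before ATP readout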); conditions: CellTiter-Glo ATP luminescence
[4] = growth inhibition of DIPG cells – cell-based, MIPE4.0 library, CellTiter-Glo luminescence, qHTS (AID 1347066; cut-off not given, nearly all actives have AC50 up to about 30 µM;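 further: cells exposed to compound for 48 hours before readout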); conditions: SU-DIPG-VI viability, CellTiter-Glo ATP luminescence
[5] = growth inhibition of DIPG cells – cell-based, MIPE5.0 library, qHTS (AID 1347068; cut-off not given, nearly all actives have IC50 up to about 30 µM); conditions: SU-DIPG-XXV viability
[6] = viability loss with induced miR-34 in A549 – imaging, A549 dox-inducible miR-34, nuclei and caspase counts, primary screen (AID 1347080;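 active means compounds whose cell count with miR-34 switched on is under 0.7 times the count with it off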); conditions: A549 miR-34 inducible, Hoechst nuclei count, 48 h
[7] = MELAS cybrid and Rieske KO viability enhancers – cell-based, MELAS cybrids, Rieske KO mouse fibroblasts, CellTiter-Glo, primary screen (AID 1508586;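 active means mean z-score across replicates of 1.96 or higher in either the MELAS or the Rieske mutant cell line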;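 further: z relative to plate mean and SD of compound and empty wells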); conditions: low glucose
[8] = drug combination growth inhibition, ovarian cancer – cell-based, oncology-focused library, rucaparib conditional, profiling panel (AID 1508598); conditions: patient-derived ovarian cancer cells, CellTiter-Glo viability, 144 h, stronger effect = lower value
[9] = JHH-DIPG-1 glioma cell viability, MIPE5.0 library, CellTiter-Glo luminescence, qHTS (AID 1347067; cut-off not given, nearly all actives have AC50 up to about 26 µM;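 further: cells exposed to compound for 48 hours before readout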); conditions: JHH-DIPG-1 glioma viability, CellTiter-Glo ATP luminescence
[10] = compounds altering HSF1 focus formation in cells – imaging, Selleck Cancer Library (AID 1347162; in the data active means plate-normalised HSF1 focus index below about 0.46); conditions: human cells, HSF1 nuclear foci imaging, at 10 µM; SSMD: measured here: HSF1 foci SSMD mean; cell count: measured here: cell number; plate-normalised HSF1 focus index: stronger effect = lower value
[11] = stronger effect = lower value, cell number ratio, induced over uninduced
[12] = measured here: relative caspase fold change +Dox/-Dox
[13] = measured here: total cells with miR-34 induction, stronger effect = lower value
[14] = measured here: total cells without miR-34 induction
[15] = MELAS cybrid survival, CellTiter-Glo 48 h, stronger effect = higher value
[16] = Rieske KO mouse fibroblast survival, CellTiter-Glo 72 h
[17] = at 0.000305 µM, OCI-C5x cells, with rucaparib 10 µM, 100% = cells with rucaparib alone
[18] = at 0.000305 µM, OCI-C5x cells, without rucaparib
[19] = at 0.000305 µM, OCI-P5x cells, with rucaparib 20 µM, 100% = cells with rucaparib alone
[20] = at 0.000305 µM, OCI-P5x cells, without rucaparib
[21] = at 0.00122 µM, OCI-C5x cells, with rucaparib 10 µM, 100% = cells with rucaparib alone
[22] = at 0.00122 µM, OCI-C5x cells, without rucaparib
[23] = at 0.00122 µM, OCI-P5x cells, with rucaparib 20 µM, 100% = cells with rucaparib alone
[24] = at 0.00122 µM, OCI-P5x cells, without rucaparib
[25] = at 0.00488 µM, OCI-C5x cells, with rucaparib 10 µM, 100% = cells with rucaparib alone
[26] = at 0.00488 µM, OCI-C5x cells, without rucaparib
[27] = at 0.00488 µM, OCI-P5x cells, with rucaparib 20 µM, 100% = cells with rucaparib alone
[28] = at 0.00488 µM, OCI-P5x cells, without rucaparib
[29] = at 0.0195 µM, OCI-C5x cells, with rucaparib 10 µM, 100% = cells with rucaparib alone
[30] = at 0.0195 µM, OCI-C5x cells, without rucaparib
[31] = at 0.0195 µM, OCI-P5x cells, with rucaparib 20 µM, 100% = cells with rucaparib alone
[32] = at 0.0195 µM, OCI-P5x cells, without rucaparib
[33] = at 0.0781 µM, OCI-C5x cells, with rucaparib 10 µM, 100% = cells with rucaparib alone
[34] = at 0.0781 µM, OCI-C5x cells, without rucaparib
[35] = at 0.0781 µM, OCI-P5x cells, with rucaparib 20 µM, 100% = cells with rucaparib alone
[36] = at 0.0781 µM, OCI-P5x cells, without rucaparib
[37] = at 0.313 µM, OCI-C5x cells, with rucaparib 10 µM, 100% = cells with rucaparib alone
[38] = at 0.313 µM, OCI-C5x cells, without rucaparib
[39] = at 0.313 µM, OCI-P5x cells, with rucaparib 20 µM, 100% = cells with rucaparib alone
[40] = at 0.313 µM, OCI-P5x cells, without rucaparib
[41] = at 1.25 µM, OCI-C5x cells, with rucaparib 10 µM, 100% = cells with rucaparib alone
[42] = at 1.25 µM, OCI-C5x cells, without rucaparib
[43] = at 1.25 µM, OCI-P5x cells, with rucaparib 20 µM, 100% = cells with rucaparib alone
[44] = at 1.25 µM, OCI-P5x cells, without rucaparib
[45] = at 5 µM, OCI-C5x cells, with rucaparib 10 µM, 100% = cells with rucaparib alone
[46] = at 5 µM, OCI-C5x cells, without rucaparib
[47] = at 5 µM, OCI-P5x cells, with rucaparib 20 µM, 100% = cells with rucaparib alone
[48] = at 5 µM, OCI-P5x cells, without rucaparib

For `Cc1cccc(Nc2nc(-c3ccncc3)cs2)c1`, the outcome [1] was “inactive”, the AC50 [2] was 20.9 µM (active) and the AC50 [3] was 20.9 µM (active). For the same molecule, the outcome [4] was “inactive”, the outcome [5] was “inactive” and the fold change [6, 11] was 0.988 (inactive) and 0.935 (inactive). The fold change [6, 12] was 0.542 and 0.911, the cell count [6, 13] was 4770 and 4650 and the cell count [6, 14] was 4820 and 4970. The z-score [7, 15] was -0.247 (inactive), the z-score [7, 16] was 1.01 and the viability [8, 17] was 109% (inactive). For the same molecule, the viability [8, 18] was 111% (inactive), the viability [8, 19] was 88.3% (active) and the viability [8, 20] was 86.6% (active). For the same molecule, the viability [8, 21] was 108% (inactive), the viability [8, 22] was 108% (inactive) and the viability [8, 23] was 95.8% (active). The viability [8, 24] was 93.7% (active), the viability [8, 25] was 114% (inactive) and the viability [8, 26] was 106% (inactive). For the same molecule, the viability [8, 27] was 75.1% (active), the viability [8, 28] was 94.9% (active) and the viability [8, 29] was 112% (inactive). For the same molecule, the viability [8, 30] was 112% (inactive), the viability [8, 31] was 110% (inactive) and the viability [8, 32] was 89.5% (active). For the same molecule, the viability [8, 33] was 107% (inactive), the viability [8, 34] was 108% (inactive) and the viability [8, 35] was 102% (inactive). The viability [8, 36] was 101% (inactive), the viability [8, 37] was 115% (inactive) and the viability [8, 38] was 106% (inactive). The viability [8, 39] was 104% (inactive), the viability [8, 40] was 95.3% (active) and the viability [8, 41] was 129% (inactive). For the same molecule, the viability [8, 42] was 115% (inactive), the viability [8, 43] was 101% (inactive) and the viability [8, 44] was 98.4% (active). The viability [8, 45] was 157% (inactive), the viability [8, 46] was 136% (inactive) and the viability [8, 47] was 82.2% (active). For the same molecule, the viability [8, 48] was 110% (inactive).

In the case of `CCCCC(=O)O[C@]1(C(=O)CO)[C@H](C)C[C@H]2[C@@H]3CCC4=CC(=O)C=C[C@]4(C)[C@@]3(F)[C@@H](O)C[C@@]21C`, the outcome [1] is reported as “inactive”, the outcome [2] is reported as “inactive” and the outcome [4] is reported as “inactive”.

For `Cc1csc(-c2nnc(Nc3ccc(Oc4ncccc4-c4ccnc(N)n4)cc3)c3ccccc23)c1`, the outcome [1] was “inactive”, the outcome [2] was “inactive” and the AC50 [3] was 0.00417 µM (active). For the same molecule, the outcome [4] was “inactive”, the outcome [9] was “inactive” and the fold change [6, 11] was 1.11 (inactive). The fold change [6, 12] was 0.556, the cell count [6, 13] was 3250 and the cell count [6, 14] was 2920. The SSMD [10] was 8.74, the cell count [10] was 7110 and the plate-normalised HSF1 focus index [10] was 1.31 (inactive). For the same molecule, the z-score [7, 15] was -0.373 (inactive), the z-score [7, 16] was 1.23 and the viability [8, 17] was 113% (inactive). For the same molecule, the viability [8, 18] was 116% (inactive), the viability [8, 19] was 111% (inactive) and the viability [8, 20] was 94.9% (active). For the same molecule, the viability [8, 21] was 109% (inactive), the viability [8, 22] was 107% (inactive) and the viability [8, 23] was 108% (inactive). For the same molecule, the viability [8, 24] was 98.2% (active), the viability [8, 25] was 103% (inactive) and the viability [8, 26] was 92.7% (active). For the same molecule, the viability [8, 27] was 113% (inactive), the viability [8, 28] was 93.3% (active) and the viability [8, 29] was 78.2% (active). The viability [8, 30] was 88.5% (active), the viability [8, 31] was 93% (active) and the viability [8, 32] was 70.3% (active). The viability [8, 33] was 82.2% (active), the viability [8, 34] was 99.2% (active) and the viability [8, 35] was 92.9% (active). For the same molecule, the viability [8, 36] was 66.6% (active), the viability [8, 37] was 79.9% (active) and the viability [8, 38] was 105% (inactive). The viability [8, 39] was 94.9% (active), the viability [8, 40] was 67.8% (active) and the viability [8, 41] was 102% (inactive). The viability [8, 42] was 95.4% (active), the viability [8, 43] was 91% (active) and the viability [8, 44] was 64.7% (active). The viability [8, 45] was 119% (inactive), the viability [8, 46] was 133% (inactive) and the viability [8, 47] was 58.5% (active). The viability [8, 48] was 54.4% (active).
